Potency and affinity values are given separately. The source made the active and inactive calls. A call without a number means that no potency is given here. No rule for the calls is given here.
Assay: MDCK cell cytotoxicity, dose response, cytotoxicity control (AID 540296)

For `Cc1ccc(N2C(=O)C(CC(=O)Nc3cccc(F)c3)N(C3CC3)C2=O)cc1` (configuration not stated), the outcome was “inactive”.

In the case of `CN(C)c1cccc2c(C=C(C#N)C#N)ccc(N(C)C)c12`, the outcome is reported as “inactive”.
